Results on 39 molecules are retold here after ChEMBL document CHEMBL3988442, “University of Dundee, Small-Polar-MMV Screening Library” (2021).

The first assay has as its system Trypanosoma cruzi. Kind of assay: Trypanosoma cruzi phosphomannomutase and mannose-1-phosphate guanylyltransferase assay. It counts as functional. On the set-up: scale not given: direction of the effect not stated beside the values. Particulars: 10 µM.
For `CN(C)C(=O)N1CCOCC2(CCN(c3ccccn3)C2)C1` (stereo not drawn), the Percent Effect is -2.64%.

In the case of `CCN(CC)Cc1ccc(C(=O)N2CCCCC2Cn2cccn2)o1` (stereo not drawn), the Percent Effect is -0.0929%.

As for `O=C(c1ccc(F)c(F)c1)N1CCCSCC1CN1CCCC1` (stereo not drawn), the Percent Effect was found to be 2.86%.

On to `Cn1cc(N2CC3(CCN(CC4CCOCC4)CC3)OCC2=O)cn1`, for which the Percent Effect is -0.197%.

With `Cc1cn2nc(N3CCCC3CC(C)(C)C)sc2n1` (stereo not drawn), the Percent Effect worked out at 0.103%.

As to `CCSc1cc(C(=O)NCCC(=O)Nc2ccccn2)ccn1`, the Percent Effect stood at 6.27%.

In the case of `CC(C)Cc1noc(CN2CCN(CCO)CC2)n1`, the Percent Effect was -2.07%.

On to `CCOc1cc(F)ccc1NS(=O)(=O)c1cc(C)c(C(=O)O)s1`, for which the Percent Effect stood at 4.59%.

`O=C(CC1CC1)NCc1cn2c(n1)CN(CC1CC1)CC2`: the Percent Effect was -3.54%.

As for `COc1cccc2c1OCC(NC(=O)NCc1cccs1)C2` (stereo not drawn), the Percent Effect is 0.876%.

With `Cc1nc(-c2ccsc2)ccc1C(=O)NCCC(=O)N1CCCC1`, the Percent Effect came to 6.2%.

With `COc1ccc(-c2nc(CN3CC(n4cc(C)cn4)C3)no2)cc1`, the Percent Effect amounted to 4.03%.

Regarding `Cn1nc(CNC(=O)C2CC2)cc1C1CC1`, the Percent Effect turned out to be 2.27%.

Consider `CCCc1n[nH]c(C2CN(Cc3nnc(C4CC4)o3)CCO2)n1` (stereo not drawn), for which the Percent Effect came to 4.25%.

Consider `CC(=O)N1CCCN(C(=O)c2cnc3n[nH]c(C)c3c2)CC1`, for which the Percent Effect stood at 3.08%.

Consider `COc1ccc(C2(CNC(C)c3nnc(C)o3)CCCCC2)cc1` (stereo not drawn), for which the Percent Effect amounted to 8.69%.

For the molecule `CCN(CC)Cc1cn2c(n1)CN(C(=O)c1cnccn1)CC2`, the Percent Effect was -3.62%.

For the molecule `OCCOc1nc(-c2ccccc2Cl)no1`, the Percent Effect is 4.9%.

`CCN(C)c1ncnc2c1CCN(C(=O)N1CCCC1)CC2`: the Percent Effect was -8.88%.

Regarding `NCC1CN(c2nc(-c3ccccc3)nc3c2CCNCC3)CCO1` (stereo not drawn), the Percent Effect turned out to be 9.32%.

`Cc1cnc(N2CCn3cc(CNC(=O)CC4CC4)nc3C2)nc1`: the Percent Effect is -2.76%.

With `Cc1cnn(C2CCCN(C(=O)CCc3nccs3)C2)c1` (stereo not drawn), the Percent Effect is -8.4%.

On to `CC(C)NC(=O)N1CCC(n2ccc(C(F)(F)F)n2)CC1`, for which the Percent Effect was -2.74%.

As to `CC(=O)N1CCCN(C(=O)c2csc(-c3ccc(C)cc3C)n2)CC1`, the Percent Effect stood at 7.15%.

Turning to `O=C1NCC2(CCCN(CCc3ccccc3)C2)Oc2ccccc21` (stereo not drawn), the Percent Effect is -3.36%.

In the case of `Cc1ccc(-c2cc(CNC(=O)N3CCC(CO)CC3)on2)cc1`, the Percent Effect was -4.74%.

On to `CC(C)N1CCC(NCc2cccnc2N(C)Cc2ccccc2)CC1`, for which the Percent Effect stood at 0.0974%.

On to `COCC1CN(C(=O)CNC(C)=O)Cc2ncnn2C1` (stereo not drawn), for which the Percent Effect came to 2.65%.

As for `CN1CCOC(CNCc2cccc(OCc3ccccn3)c2)C1` (stereo not drawn), the Percent Effect was 3.87%.

Regarding `C=Cn1ncc(CN2C[C@@H]3CCCN3C[C@@H]2Cc2ccccc2)c1C`, the Percent Effect came to 2.37%.

For `O=C(CCNS(=O)(=O)c1ccc2c(c1)CCCC2)NCc1ccoc1`, the Percent Effect was -2.43%.

Regarding `CN(CCc1ccccc1)C1CCCN(Cc2nccn2C)C1` (stereo not drawn), the Percent Effect was 8.36%.

On to `CC(=O)N1CCOCC2(CN(Cc3ccc(C)o3)CCO2)C1` (stereo not drawn), for which the Percent Effect worked out at 0.591%.

In the case of `O=c1cc(Cn2ccnc2)nc2n1CCCN(Cc1ccsc1)C2`, the Percent Effect is -5.7%.

As for `O=C(Cc1ccccc1F)N1C[C@@H]2COC[C@]2(COc2cccnc2)C1`, the Percent Effect was -1.66%.

In the case of `c1ccc(-c2cc(CN3CCC(c4ccn[nH]4)CC3)on2)cc1`, the Percent Effect was -1.54%.

Regarding `CCc1nnc2n1CCN(Cc1csc(-c3ccsc3)n1)C2`, the Percent Effect stood at 0.68%.

Consider `Cc1cc(NC(=O)Cn2cc(C#N)c(=O)c3cc(Br)ccc32)no1`, for which the Percent Effect is -1.27%.

For the molecule `COCc1nc2cc(NCc3ccc(C)o3)ccc2o1`, the Percent Effect was found to be 6.05%.

A further assay addresses T1, Arginase-2, mitochondrial (Homo sapiens) (UniProt P78540).
T1 sequence (whole entry): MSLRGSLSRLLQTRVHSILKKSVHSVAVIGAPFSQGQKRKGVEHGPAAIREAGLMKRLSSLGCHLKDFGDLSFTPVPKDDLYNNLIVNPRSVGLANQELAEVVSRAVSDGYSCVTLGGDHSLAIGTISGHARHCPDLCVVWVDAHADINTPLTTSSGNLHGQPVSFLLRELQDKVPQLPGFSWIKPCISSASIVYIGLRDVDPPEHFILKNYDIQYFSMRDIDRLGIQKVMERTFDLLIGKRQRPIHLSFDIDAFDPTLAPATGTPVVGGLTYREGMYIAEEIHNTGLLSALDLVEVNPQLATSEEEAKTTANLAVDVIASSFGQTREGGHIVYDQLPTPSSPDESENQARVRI
Briefly: in vitro enzyme assay to detect the production of urea directly proportional to the activity of Arginase II. Details: scale not given: in the data most compounds retested in dose-response had high values. It counts as functional. Particulars: 33.3 µM.
As to `CN(C)C(=O)N1CCOCC2(CCN(c3ccccn3)C2)C1` (stereo not drawn), the Percent Effect was 2.23%.

`CCN(CC)Cc1ccc(C(=O)N2CCCCC2Cn2cccn2)o1` (stereo not drawn): the Percent Effect was -1.29%.

Take `O=C(c1ccc(F)c(F)c1)N1CCCSCC1CN1CCCC1` (stereo not drawn): the Percent Effect is -0.645%.

Take `Cn1cc(N2CC3(CCN(CC4CCOCC4)CC3)OCC2=O)cn1`: the Percent Effect came out at 2.99%.

On to `Cc1cn2nc(N3CCCC3CC(C)(C)C)sc2n1` (stereo not drawn), for which the Percent Effect is 2.8%.

Turning to `CCSc1cc(C(=O)NCCC(=O)Nc2ccccn2)ccn1`, the Percent Effect is 0.909%.

As for `CC(C)Cc1noc(CN2CCN(CCO)CC2)n1`, the Percent Effect worked out at 0.766%.

Take `CCOc1cc(F)ccc1NS(=O)(=O)c1cc(C)c(C(=O)O)s1`: the Percent Effect turned out to be 0.248%.

As to `O=C(CC1CC1)NCc1cn2c(n1)CN(CC1CC1)CC2`, the Percent Effect amounted to 1.63%.

For `COc1cccc2c1OCC(NC(=O)NCc1cccs1)C2` (stereo not drawn), the Percent Effect is -2.37%.

In the case of `Cc1nc(-c2ccsc2)ccc1C(=O)NCCC(=O)N1CCCC1`, the Percent Effect was 1.15%.

For `COc1ccc(-c2nc(CN3CC(n4cc(C)cn4)C3)no2)cc1`, the Percent Effect was found to be 88.3%.

For `Cn1nc(CNC(=O)C2CC2)cc1C1CC1`, the Percent Effect is -4.52%.

Turning to `CCCc1n[nH]c(C2CN(Cc3nnc(C4CC4)o3)CCO2)n1` (stereo not drawn), the Percent Effect was -1.9%.

For the molecule `CC(=O)N1CCCN(C(=O)c2cnc3n[nH]c(C)c3c2)CC1`, the Percent Effect was 3.96%.

In the case of `COc1ccc(C2(CNC(C)c3nnc(C)o3)CCCCC2)cc1` (stereo not drawn), the Percent Effect is -4.76%.

As for `CCN(CC)Cc1cn2c(n1)CN(C(=O)c1cnccn1)CC2`, the Percent Effect came out at 6.69%.

`OCCOc1nc(-c2ccccc2Cl)no1`: the Percent Effect was 18.6%.

On to `CCN(C)c1ncnc2c1CCN(C(=O)N1CCCC1)CC2`, for which the Percent Effect is -54.7%.

Take `NCC1CN(c2nc(-c3ccccc3)nc3c2CCNCC3)CCO1` (stereo not drawn): the Percent Effect worked out at 0.798%.

Consider `Cc1cnc(N2CCn3cc(CNC(=O)CC4CC4)nc3C2)nc1`, for which the Percent Effect came out at 2.1%.

Regarding `Cc1cnn(C2CCCN(C(=O)CCc3nccs3)C2)c1` (stereo not drawn), the Percent Effect amounted to 1.2%.

Take `CC(C)NC(=O)N1CCC(n2ccc(C(F)(F)F)n2)CC1`: the Percent Effect is -0.909%.

Consider `CC(=O)N1CCCN(C(=O)c2csc(-c3ccc(C)cc3C)n2)CC1`, for which the Percent Effect is -7.58%.

Regarding `O=C1NCC2(CCCN(CCc3ccccc3)C2)Oc2ccccc21` (stereo not drawn), the Percent Effect stood at 2.55%.

In the case of `Cc1ccc(-c2cc(CNC(=O)N3CCC(CO)CC3)on2)cc1`, the Percent Effect was -0.185%.

Regarding `CC(C)N1CCC(NCc2cccnc2N(C)Cc2ccccc2)CC1`, the Percent Effect was 1.04%.

For `COCC1CN(C(=O)CNC(C)=O)Cc2ncnn2C1` (stereo not drawn), the Percent Effect came out at 2.76%.

In the case of `CN1CCOC(CNCc2cccc(OCc3ccccn3)c2)C1` (stereo not drawn), the Percent Effect is -1.9%.

Turning to `C=Cn1ncc(CN2C[C@@H]3CCCN3C[C@@H]2Cc2ccccc2)c1C`, the Percent Effect is 0.696%.

Take `O=C(CCNS(=O)(=O)c1ccc2c(c1)CCCC2)NCc1ccoc1`: the Percent Effect is -2.08%.

In the case of `CN(CCc1ccccc1)C1CCCN(Cc2nccn2C)C1` (stereo not drawn), the Percent Effect amounted to 0%.

As to `CC(=O)N1CCOCC2(CN(Cc3ccc(C)o3)CCO2)C1` (stereo not drawn), the Percent Effect is 0.699%.

Take `O=c1cc(Cn2ccnc2)nc2n1CCCN(Cc1ccsc1)C2`: the Percent Effect was -6.51%.

With `O=C(Cc1ccccc1F)N1C[C@@H]2COC[C@]2(COc2cccnc2)C1`, the Percent Effect was found to be 10.5%.

Take `c1ccc(-c2cc(CN3CCC(c4ccn[nH]4)CC3)on2)cc1`: the Percent Effect was -0.952%.

Take `CCc1nnc2n1CCN(Cc1csc(-c3ccsc3)n1)C2`: the Percent Effect was 0.883%.

Consider `Cc1cc(NC(=O)Cn2cc(C#N)c(=O)c3cc(Br)ccc32)no1`, for which the Percent Effect was -9.9%.

On to `COCc1nc2cc(NCc3ccc(C)o3)ccc2o1`, for which the Percent Effect was found to be 37.1%.
